Laboratory results as given in PubChem BioAssay (NCI).
The panel holds about 83,000 compounds, 20% with a hit somewhere; the sample as a whole holds those more often.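 Growth was measured after 48 h exposure to one concentration of compound in 96-well plates. Values under 10 count as active.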 Unmarked numbers belong to inactive results. The source made the active and inactive calls.

These compounds were tested on MALME-3M melanoma (assay: NCI-60 one-dose screen, 48 h (100 = growth as untreated, 0 = no growth, -100 = all killed)). Conditions: 10 µM unless noted.

SMILES	growth
CN(C)c1ccc(/C=C/c2n(Cc3ccc4ccccc4c3)c3ccccc3[n+]2Cc2ccc3ccccc3c2)cc1	-68% (active)
Cc1nn(-c2ccccc2)c2nc(C)n(CC(=O)N/N=C/c3ccccc3O)c(=O)c12	47.4%
CC1=C(C)C(=O)C(N2CCSCC2)=CC1=O	91.3%
NC(=O)c1ccc(-c2ccc3ncnc(N4CCc5cc(F)c(Cl)cc54)c3c2)cn1	78.9%
Cn1ncc2c(N)nc(Oc3ccccc3-c3ccccc3)nc21	25.7%
C=CC[n+]1cccc2c3ccccc3ccc21	2.38% (active)
COc1ccc2nc(NC(=O)c3ccc(N(C)C)cc3)sc2c1	72.7%
O=C(N/N=C/c1ccoc1)c1[nH]c2ccc(Br)cc2c1-c1ccccc1	-84.7% (active)
O=C(Nc1ccc(-c2ccc3c(c2)NC(=O)/C3=C\c2ccc[nH]2)cc1)Nc1ccc(Cl)c(C(F)(F)F)c1	64.4%
CN1C(=O)/C(=C/c2ccco2)S/C1=N/c1nccs1	118%
COc1cccc2nc(Nc3cccc(NC(=O)c4ccc(CN5CCN(C)CC5)c(C(F)(F)F)c4)c3)ccc12	-96.4% (active)
Fc1cccc(CNc2nc(SCCN3CCOCC3)nc3c2cnn3CC(Cl)c2ccc(Br)cc2)c1 (centres undefined)	-19.6% (active)
CCCCNc1ccc2c3c(cccc13)C(=O)N(c1cccc(-c3nn(-c4ccccc4)cc3-c3nc4ccccc4s3)c1)C2=O	103%
N/C(=N\c1nc2ccccc2s1)NC(=O)Nc1ccccc1[N+](=O)[O-]	44.6%
